Measurements: PubChem BioAssay
Active and inactive are the calls of the source.

Legend:
[1] = small molecules captured by biotinylated probe aFSTL3 – biochemical, small-molecule microarray, fluorescence 635/667, stem cell growth factor project, primary screen (AID 1064); conditions: higher = more signal;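 further: measures binding of the biotinylated anti-FSTL3 antibody to printed compounds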
[2] = binders from COS7 lysate, DM2A8 probe, primary screen, torsin A project, cell lysate, small-molecule microarray, fluorescence 635/667 (AID 1065); conditions: higher = more signal, COS7 lysate expressing mutant human TOR1A
[3] = small molecules captured by biotinylated probe aFGF2 – biochemical, small-molecule microarray, fluorescence 635/667, stem cell growth factor project, primary screen (AID 1067); conditions: higher = more signal;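 further: measures binding of biotinylated aFGF2 protein to printed compounds on slides; z-score merges feature fluorescence and signal-to-noise across triplicate slides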
[4] = small molecules captured by biotinylated probe aFGF10 – biochemical, small-molecule microarray, fluorescence 635/667, stem cell growth factor project, primary screen (AID 1071); conditions: higher = more signal;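 further: score merges 667 nm spot intensity and signal to noise from triplicate slides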
[5] = target: Neurogenic locus notch homolog protein 2 (Homo sapiens) (UniProt Q04721); assay: small molecules binding Notch2 protein – biochemical, small-molecule microarray, 635 nm fluorescence, stem cell growth factors, primary screen (AID 1073); conditions: higher = more signal
Chain of Neurogenic locus notch homolog protein 2 (Homo sapiens) (Q04721 whole entry, looked up, canonical isoform): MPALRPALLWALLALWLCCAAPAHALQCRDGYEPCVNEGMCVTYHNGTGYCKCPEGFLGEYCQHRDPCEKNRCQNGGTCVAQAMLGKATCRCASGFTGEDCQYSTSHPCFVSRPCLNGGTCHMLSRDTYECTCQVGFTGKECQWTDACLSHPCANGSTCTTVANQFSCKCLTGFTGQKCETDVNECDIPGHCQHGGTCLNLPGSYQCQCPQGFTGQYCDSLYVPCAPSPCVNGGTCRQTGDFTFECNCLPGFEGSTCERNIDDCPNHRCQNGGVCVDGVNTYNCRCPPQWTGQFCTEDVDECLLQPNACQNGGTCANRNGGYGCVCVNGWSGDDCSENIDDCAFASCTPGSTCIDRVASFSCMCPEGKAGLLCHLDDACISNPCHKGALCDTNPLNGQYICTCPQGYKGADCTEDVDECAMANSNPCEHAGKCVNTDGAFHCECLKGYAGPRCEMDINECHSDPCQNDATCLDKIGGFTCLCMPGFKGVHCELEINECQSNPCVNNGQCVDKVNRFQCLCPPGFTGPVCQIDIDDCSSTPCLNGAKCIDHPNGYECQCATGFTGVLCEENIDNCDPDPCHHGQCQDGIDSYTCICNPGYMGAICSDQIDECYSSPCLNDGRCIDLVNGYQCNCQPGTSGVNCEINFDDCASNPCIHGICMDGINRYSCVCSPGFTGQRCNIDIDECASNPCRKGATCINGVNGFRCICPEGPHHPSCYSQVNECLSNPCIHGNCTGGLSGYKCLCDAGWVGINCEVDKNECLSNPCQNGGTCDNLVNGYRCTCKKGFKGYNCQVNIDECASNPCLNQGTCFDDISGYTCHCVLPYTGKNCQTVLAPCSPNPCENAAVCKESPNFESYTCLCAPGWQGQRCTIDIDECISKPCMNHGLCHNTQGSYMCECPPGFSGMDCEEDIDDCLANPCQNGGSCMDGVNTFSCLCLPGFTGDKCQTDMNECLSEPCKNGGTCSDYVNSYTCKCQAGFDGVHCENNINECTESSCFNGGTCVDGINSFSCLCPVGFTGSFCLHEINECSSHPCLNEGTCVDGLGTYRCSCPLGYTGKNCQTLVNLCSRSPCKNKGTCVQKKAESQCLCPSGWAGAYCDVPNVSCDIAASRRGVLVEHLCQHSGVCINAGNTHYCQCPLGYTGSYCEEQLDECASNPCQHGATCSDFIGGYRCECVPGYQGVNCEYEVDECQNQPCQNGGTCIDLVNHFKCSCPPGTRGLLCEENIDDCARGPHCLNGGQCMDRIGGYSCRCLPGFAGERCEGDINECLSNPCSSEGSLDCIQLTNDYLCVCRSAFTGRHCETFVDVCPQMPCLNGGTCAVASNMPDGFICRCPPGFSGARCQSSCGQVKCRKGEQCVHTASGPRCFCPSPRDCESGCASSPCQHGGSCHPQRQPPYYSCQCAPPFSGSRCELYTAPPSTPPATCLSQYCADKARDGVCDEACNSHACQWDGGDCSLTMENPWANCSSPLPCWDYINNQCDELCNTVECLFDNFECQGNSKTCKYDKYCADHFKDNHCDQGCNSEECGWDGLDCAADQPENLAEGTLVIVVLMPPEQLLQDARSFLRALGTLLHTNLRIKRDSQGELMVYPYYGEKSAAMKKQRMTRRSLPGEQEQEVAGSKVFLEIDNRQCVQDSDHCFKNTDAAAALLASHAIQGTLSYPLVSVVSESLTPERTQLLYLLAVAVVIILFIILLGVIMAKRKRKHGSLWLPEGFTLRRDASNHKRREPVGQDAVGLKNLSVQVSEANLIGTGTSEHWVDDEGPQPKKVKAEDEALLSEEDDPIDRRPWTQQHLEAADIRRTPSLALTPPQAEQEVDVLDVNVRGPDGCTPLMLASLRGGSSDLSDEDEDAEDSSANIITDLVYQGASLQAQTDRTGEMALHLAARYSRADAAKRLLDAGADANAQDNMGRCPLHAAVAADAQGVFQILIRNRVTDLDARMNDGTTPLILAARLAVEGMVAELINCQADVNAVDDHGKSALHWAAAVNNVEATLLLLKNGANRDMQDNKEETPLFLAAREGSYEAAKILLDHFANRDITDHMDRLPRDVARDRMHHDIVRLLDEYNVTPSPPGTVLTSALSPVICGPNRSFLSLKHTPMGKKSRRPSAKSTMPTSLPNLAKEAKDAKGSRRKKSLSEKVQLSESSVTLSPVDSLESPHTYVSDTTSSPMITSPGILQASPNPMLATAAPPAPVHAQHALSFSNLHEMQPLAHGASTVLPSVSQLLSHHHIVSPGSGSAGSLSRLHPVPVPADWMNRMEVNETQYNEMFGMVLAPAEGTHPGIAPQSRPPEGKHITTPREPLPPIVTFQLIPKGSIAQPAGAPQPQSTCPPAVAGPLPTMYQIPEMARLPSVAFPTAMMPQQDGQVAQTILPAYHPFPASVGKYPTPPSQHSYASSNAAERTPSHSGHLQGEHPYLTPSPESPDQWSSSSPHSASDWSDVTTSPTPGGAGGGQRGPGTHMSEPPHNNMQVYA

[6] = target: Pro-neuregulin-1, membrane-bound isoform (Homo sapiens) (UniProt Q02297); assay: small molecules binding neuregulin-1 protein – biochemical, small-molecule microarray, fluorescence 635/667, psychiatric disease protein project, primary screen (AID 1075); conditions: NRG1 binding, 635 nm fluorescence, higher = more signal;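 further: score combines 667 nm spot fluorescence with signal to noise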
Chain of Pro-neuregulin-1, membrane-bound isoform (Homo sapiens) (Q02297 whole entry, looked up, the tested form may be a part, canonical isoform): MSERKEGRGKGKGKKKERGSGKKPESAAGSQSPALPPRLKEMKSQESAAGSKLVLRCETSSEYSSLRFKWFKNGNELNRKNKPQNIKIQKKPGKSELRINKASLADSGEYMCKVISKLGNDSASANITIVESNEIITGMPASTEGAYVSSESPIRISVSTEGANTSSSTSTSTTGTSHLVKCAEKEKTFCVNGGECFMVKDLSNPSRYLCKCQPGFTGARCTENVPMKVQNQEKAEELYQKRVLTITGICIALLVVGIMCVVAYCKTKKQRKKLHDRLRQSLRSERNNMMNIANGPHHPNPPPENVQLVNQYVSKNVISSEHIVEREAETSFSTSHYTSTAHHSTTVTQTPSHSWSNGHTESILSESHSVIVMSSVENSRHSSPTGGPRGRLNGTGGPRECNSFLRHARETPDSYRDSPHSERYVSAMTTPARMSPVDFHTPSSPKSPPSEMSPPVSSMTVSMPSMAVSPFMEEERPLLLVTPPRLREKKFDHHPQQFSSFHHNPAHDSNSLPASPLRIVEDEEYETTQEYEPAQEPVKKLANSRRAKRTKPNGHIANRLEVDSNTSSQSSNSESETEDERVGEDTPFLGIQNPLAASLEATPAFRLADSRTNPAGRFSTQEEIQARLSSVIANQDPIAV

[7] = test system: Neuregulin-1 EGF-like domain; assay: small molecules binding NRG1 EGF domain – biochemical, small-molecule microarray, 635 nm fluorescence, primary screen (AID 1081); conditions: higher = more signal;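 further: binding of the protein to compounds printed on small-molecule microarray slides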
[8] = FRG1 expression reporter modulators in myotubes – cell-based, C2C12 myotubes, firefly/Renilla luciferase, luminescence, FRG1 inhibition for FSHD, primary screen (AID 1084); conditions: FRG1 promoter luciferase, higher = more signal, called active from +8 up or from −8 down
[9] = small molecules captured by biotinylated probe aFST – biochemical, small-molecule microarray, fluorescence 635/667, stem cell growth factor project, primary screen (AID 1086); conditions: higher = more signal;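 further: score merges 667 nm fluorescence with signal-to-noise of each printed compound spot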
[10] = binders of probe aHhip on microarray, primary screen, stem cell growth factor project, biochemical, small-molecule microarray, fluorescence 635/667 (AID 1087); conditions: higher = more signal;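 further: score merges spot fluorescence at 667nm with spot signal to noise ratio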

Compound | composite z-score [1] | composite z-score [2] | composite z-score [3] | composite z-score [4] | composite z-score [5] | composite z-score [6] | composite z-score [7] | z-score [8] | composite z-score [9] | composite z-score [10]
COCCOC(=O)N1C(=O)[C@@]2(c3cc(C#CC4=CCCCC4)ccc31)[C@H](c1ccc(O)cc1)N1[C@H](c3ccccc3)[C@H](c3ccccc3)OC(=O)[C@H]1[C@@H]2C(=O)N1CCc2cc(OC)c(OC)cc2C1 | -0.253 | -0.252 | -0.0824 | 0.142 | 0.454 | 0.554 | 1.11 | 0.237 (inactive) | 0.0477 | -0.0296
C=CCN1C(=O)[C@@]2(O[C@@H](CCO)[C@H]([Si](C)(C)c3ccc(OC)cc3)[C@H]2C)c2cc(N3CCCCC3=O)ccc21 | -0.217 | 0.504 | -0.0415 | 0.268 | 0.704 | 1.12 | 1.14 | -1.11 (inactive) | 0.2 | 0.0373
C=C(CCCC)C(=O)CC[C@@H](OC(C)=O)c1ccc(OCCO)cc1 | 0.0324 | 1.11 | -0.0909 | 1.01 | -0.626 | 0.409 | 1.02 | -0.0798 (inactive) | 0.0685 | -0.134
COCCCNC(=O)[C@@]1(Cc2ccccc2I)c2ccccc2C(=O)N(Cc2ccccc2C(F)(F)F)[C@H]1c1ccc(CO)cc1 | 0.088 | 0.395 | -0.0232 | -0.283 | -1.01 | 0.988 | 1.05 | -1.78 (inactive) | 0.341 | 0.0826
C=C(CCCC)/C(=C/C[C@@H](OC(C)=O)c1ccc(OCCO)cc1)c1cc(C(=O)OC)ccc1OC | 0.0062 | 0.982 | -0.076 | -0.314 | -0.332 | 1.37 | 1.21 | 2.07 (inactive) | 0.0501 | -0.119
C=CCNC(=O)[C@H]1[C@@H]2C(=O)O[C@@H](c3ccccc3)[C@@H](c3ccccc3)N2[C@@H](c2ccc(O)cc2)[C@]12C(=O)Nc1ccc(C#CCC(C(=O)OC)C(=O)OC)cc12 | -0.102 | -0.0975 | -0.0878 | 0.0813 | 0.136 | 0.0652 | 1.19 | -0.32 (inactive) | 0.0765 | -0.261
CCCCCN1CC=CC23O[C@@H]4/C=C\CCCOC(=O)C4[C@H]2C(=O)N(CCO)[C@@H]3C1=O (stereo not given in full) | 0.0382 | 0.351 | -0.133 | -0.148 | -0.326 | 0.913 | 1.5 | -0.345 (inactive) | -0.345 | -0.223
COc1ccc([Si](C)(C)[C@@H]2[C@@H](CC(=O)N3Cc4ccccc4C[C@H]3CO)O[C@]3(C(=O)N(Cc4ccc(I)cc4)c4ccccc43)[C@H]2C)cc1 | -0.127 | 0.0826 | -0.136 | 0.184 | 0.472 | 0.537 | 0.909 | -2.83 (inactive) | 0.259 | -0.204
CC[C@H]1C2=C3C(CC[C@H]4C(OCc5ccc(F)cc5C(F)(F)F)OC[C@](C)([C@@H]34)N(C(=O)OC(C)(C)C)C2)C(COC(C)=O)C1COC(C)=O (stereo not given in full) | -0.187 | -0.25 | 0.0311 | 0.54 | 1.54 | 1 | 1.2 | 1.48 (inactive) | 1.43 | 0.104
O=C1NC(=O)C2C1C=CC(C(O)C(c1ccccc1)c1ccccc1)N2Nc1ccccn1 (stereo not given) | 0.473 | 0.521 | 0.162 | 0.951 | 1.05 | 0.604 | 1.25 | 0.723 (inactive) | 0.59 | -0.0959
C=C(C(=O)CC[C@@H](OC(=O)c1ccccc1-c1ccccc1C(=O)O)c1ccc(CO)o1)C(C)C | -0.422 | 1.18 | -0.087 | 1.03 | 0.0438 | 0.115 | 0.445 | 0.0639 (inactive) | 0.379 | -0.0645
CN1C(=O)C2C=CC(C(O)c3ccc([N+](=O)[O-])cc3)N(Nc3ccccc3)C2C1=O (stereo not given) | -0.001 | 0.135 | 0.235 | 0.889 | 1.62 | 1.75 | 1.16 | -0.439 (inactive) | 0.955 | -0.156
C=CCOC(=O)[C@@H]1[C@H]2C(=O)O[C@H](c3ccccc3)[C@H](c3ccccc3)N2[C@H](c2ccc(OCCOC(=O)[C@@H]3C[C@@H]4C(=O)N[C@@H](CC(C)C)C(=O)N4[C@@H]3c3ccc(O)cc3)cc2)[C@@]12C(=O)Nc1ccc(I)cc12 | -0.479 | 0.17 | -0.0489 | 0.325 | 0.853 | 0.616 | 1.29 | -0.277 (inactive) | 0.4 | 0.383
O=C1C2C=CC(C(O)C(c3ccccc3)c3ccccc3)N(Nc3ccccc3F)C2C(=O)N1c1ccccc1 (stereo not given) | -0.117 | 0.975 | 0.11 | 1.03 | 1.63 | 1.76 | 1.32 | -0.243 (inactive) | 1.5 | -0.121
COCCOC(=O)N1C(=O)[C@@]2(c3cc(C#CCCO)ccc31)[C@H](C(=O)N1CCN(c3ncccn3)CC1)[C@H]1C(=O)O[C@H](c3ccccc3)[C@H](c3ccccc3)N1[C@@H]2c1ccc(OCCO)cc1 | -0.372 | 0.713 | 0.0001 | 0.641 | 0.718 | 1.53 | 1.3 | -0.31 (inactive) | 0.832 | -0.171
C=CCNC(=O)[C@@H]1[C@H]2C(=O)O[C@H](c3ccccc3)[C@H](c3ccccc3)N2[C@H](c2ccc(OCCO)cc2)[C@@]12C(=O)N(C(=O)OCCOC)c1ccccc12 | -0.156 | 1.08 | 0.0021 | 0.591 | 0.964 | 1.05 | 1.25 | 0.0023 (inactive) | 0.954 | 0.0053
C=CCNC(=O)[C@H]1[C@@H]2C(=O)O[C@@H](c3ccccc3)[C@@H](c3ccccc3)N2[C@@H](c2ccc(O)cc2)[C@]12C(=O)N(C(=O)OCCOC)c1ccc(C#Cc3ccc(OC)cc3)cc12 | 0.165 | 0.383 | 0.0106 | 0.978 | 0.759 | 0.788 | 0.995 | 0.75 (inactive) | 0.307 | -0.0672

Compound | composite z-score [1] | composite z-score [2] | composite z-score [3] | composite z-score [4] | composite z-score [5] | composite z-score [6] | composite z-score [7] | z-score [8] | composite z-score [9] | composite z-score [10]
COC(=O)[C@@]1(Cc2ccccc2)[C@H]2c3cc(C(=O)N(C)C)n(CCF)c3C[C@H]2CN1C(=O)c1ccccc1 | 1.57 | 2.12 | 0.181 | 0.103 | 1.31 | 2.17 | 0.592 | 1.52 (inactive) | 0.974 | -0.0296
COC(=O)[C@]1(Cc2ccccc2N=[N+]=[N-])N=C(c2ccc(OCCCO)cc2)O[C@@H]1c1ccccc1CN=[N+]=[N-] | 0.736 | 1.08 | 0.052 | 0.728 | 0.632 | 1.06 | 1.16 | -2.25 (inactive) | 0.484 | 0.176
CC[C@@H](O[Si](C#C[Si](C(C)C)(C(C)C)C(C)C)(C(C)C)C(C)C)c1cn([C@H](CO)Cc2ccccc2)nn1 | -0.48 | 0.111 | -0.187 | 0.686 | 0.929 | 0.0252 | 0.846 | 0.355 (inactive) | 0.547 | -0.0994
C=C(CCCC)/C(=C/C[C@@H](OC(C)=O)c1cccc(OCCO)c1)c1cc(C(=O)OC)ccc1OC | 0.289 | -0.0739 | -0.14 | 0.222 | 0.0199 | 0.361 | 0.31 | 0.942 (inactive) | -0.0258 | -0.0618
C=C[C@H](OC)[C@@H](O)c1ccc(OC)c(O)c1 | 0.694 | -1.02 | -0.137 | -0.248 | -1.34 | -0.967 | -0.673 | 0.0137 (inactive) | -1 | 0.107
COc1ccc([Si](C)(C)[C@H]2[C@H](CC(=O)N3CCC[C@H]3CO)O[C@@]3(C(=O)N(C)c4ccccc43)[C@@H]2C)cc1 | 0.735 | 0.384 | -0.0375 | -0.0959 | -0.711 | 0.63 | 1.4 | -0.0568 (inactive) | 0.324 | 0.394
COC(=O)[C@@]1(Cc2ccc(F)cc2)[C@H]2c3cc(C(=O)N(C)C)n(CCF)c3C[C@H]2CN1C(=O)c1ccccc1 | 0.267 | 0.0612 | 0.131 | 0.623 | 1.22 | 1.83 | 1.06 | -1.3 (inactive) | 0.329 | 0.0274
CC(C)(C)OC(=O)CC[C@@]1(C(N)=O)N=C(c2ccc(OCCCO)cc2)O[C@@H]1c1ccccc1CN=[N+]=[N-] | 0.389 | 0.87 | 0.153 | 0.712 | 1.57 | 1.28 | 1.44 | 4.09 (inactive) | 1.47 | 0.452
COC(=O)C1(CC(C)C)C=C2C(=C(C)C(=O)C2C)CN1 (stereo not given) | 1.72 | 0.126 | 0.317 | -0.302 | 0.28 | -0.304 | 0.641 | 2.36 (inactive) | 1.58 | 1.43
CCCCN1CC=CC23O[C@@H]4/C=C\CCC(C)OC(=O)C4[C@H]2C(=O)N(CCO)[C@@H]3C1=O (stereo not given in full) | 0.19 | 1.97 | -0.117 | -0.206 | -0.722 | 0.19 | 1.12 | -0.093 (inactive) | -0.14 | -0.3
C=CC[C@H](O)c1ccc(O)c(F)c1 | 0.226 | -1.35 | -0.076 | -0.819 | -1.73 | -0.676 | -0.502 | 1.17 (inactive) | -1.39 | 0.414
Cc1ccc(S[C@]2(C(=O)NCc3ccccc3)CC(=O)N(Cc3ccccc3Cl)[C@@H]2c2ccc(CO)cc2)cc1 | 1.05 | -0.363 | -0.0639 | 0.0799 | -0.331 | 1.26 | 0.79 | -3.18 (inactive) | -0.603 | -0.353
O=C1c2ccccc2[C@](Cc2ccccc2I)(C(=O)NCCN2CCOCC2)[C@H](c2ccc(CO)cc2)N1Cc1ccccc1C(F)(F)F | -0.103 | 0.321 | -0.1 | 0.0371 | 0.614 | 1.2 | 1.25 | -1.66 (inactive) | 0.558 | 0.0156
O=C1OCC=C[C@H]2OC34C=CCN(Cn5nnc6ccccc65)C(=O)[C@H]3N(CCO)C(=O)[C@@H]4[C@@H]12 (stereo not given in full) | 0.645 | 1.9 | -0.129 | -0.749 | -1.45 | 0.864 | 0.579 | 0.13 (inactive) | -0.406 | -0.139
CN(C)CCCCCCNC(=O)[C@@H]1C[C@@H]2C(=O)N[C@@H](CCCC[N+](C)(C)C)C(=O)N2[C@@H]1c1cccc(OCCO)c1 | 0.516 | 0.869 | -0.0707 | -0.431 | -0.558 | -0.538 | 0.801 | 3.98 (inactive) | -0.516 | -0.333
CC(=O)NCCCC[C@@H]1NC(=O)[C@H]2C[C@@H](C(=O)NCCCCCN)[C@@H](c3ccc(O)cc3)N2C1=O | 0.392 | 0.861 | 0.007 | 0.198 | 1 | 0.0529 | 1.2 | -0.248 (inactive) | 0.418 | 0.141
